This is part of a sample that, as a whole, favours compounds with a hit. Of some 79,000 tested, about 15% had one in any assay. Values without a mark were called inactive. The source made the active and inactive calls. No stated cut-off is given here; in the data, active means growth inhibition above about 70%; inactive means the rest. Where a SMILES comes first, the peptide text is derived from it. [ ]: non-standard residue; d: D form. The star is where a group is joined. Phe(4-NO2) = N[CH](Cc1ccc([N+](=O)[O-])cc1)C(=O)O; Boc = CC(C)(C)OC(=O)*
Key:
[1] = NCI Yeast Anticancer Drug Screen. Data for the rad50 strain (AID 155);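 further: 0% = growth of vehicle-only cultures of the same strain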; details: S. cerevisiae rad50 strain growth inhibition, active compounds read high
Procedure, shortened: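 A DNA repair-deficient yeast mutant serves as the test organism; compound-induced growth inhibition is calculated against vehicle-treated cells.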

[2] = NCI Yeast Anticancer Drug Screen. Data for the mec2-1 strain (AID 157); details: S. cerevisiae mec2-1 strain, active compounds read high
Procedure, shortened: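 Readout is yeast growth inhibition, normalised to vehicle-treated controls, in the mec2-1 strain exposed to compound.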

[3] = NCI Yeast Anticancer Drug Screen. Data for the sgs1 mgt1 strain (AID 161);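 further: 0% = growth of cultures given vehicle only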; details: S. cerevisiae sgs1 mgt1 strain, active compounds read high
Procedure, shortened: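 Yeast cells carrying a defined DNA-repair defect were exposed to test compounds. Growth inhibition was measured relative to vehicle-treated controls.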

[4] = NCI Yeast Anticancer Drug Screen. Data for the cln2 rad14 strain (AID 165);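 further: 0% = growth equal to vehicle treated cultures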; details: S. cerevisiae cln2 rad14 strain, active compounds read high
Procedure, shortened: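 Relative to vehicle controls, growth inhibition of compound-treated cln2 rad14 yeast was recorded.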

[5] = NCI Yeast Anticancer Drug Screen. Data for the bub3 strain (AID 167); details: S. cerevisiae bub3 mutant strain, active compounds read high
Procedure, shortened: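 Inhibition values come from growth of compound-treated mutant yeast normalised to vehicle-treated controls.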

[6] = NCI Yeast Anticancer Drug Screen. Data for the mlh1 rad18 strain (AID 175); details: S. cerevisiae mlh1 rad18 strain growth inhibition, active compounds read high
Procedure, shortened: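 Test agents were incubated with a yeast strain of defined genotype (DNA damage repair defect). Inhibition of growth was derived by comparison with vehicle-exposed cultures.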

[7] = at 5.0 µM (retest, dose inferred, filed as 0.5)
[8] = at 50.0 µM (retest, dose inferred, filed as 5.0)

Row | Structure (SMILES) | growth inhibition [1, 7] [%] | growth inhibition [1, 8] | growth inhibition ([1]; at 50.0 µM) | growth inhibition [2, 7] [%] | growth inhibition [2, 8] | growth inhibition ([2]; at 50.0 µM) | growth inhibition [3, 7] [%] | growth inhibition [3, 8] | growth inhibition ([3]; at 50.0 µM) | growth inhibition [4, 7] [%] | growth inhibition [4, 8] | growth inhibition ([4]; at 50.0 µM) | growth inhibition [5, 7] [%] | growth inhibition [5, 8] | growth inhibition ([5]; at 50.0 µM) | growth inhibition [6, 7] [%] | growth inhibition [6, 8] | growth inhibition ([6]; at 50.0 µM)
1 | OC(CCN1CCOCC1)(c1cccc(Cl)c1)C1CCCCC1 (configuration not stated) | 3 | 45% | 72.1% (active) | 1 | 19% | -0.6% | 0 | 73% (active) | 45.7% | 2 | 40% | -26.9% | 2 | 68% | 75.4% (active) | 2 | 58% | 40.8%
2 | CS/C(=N\C(=S)N(C)C)N(c1ccccc1)c1nc(=[N+](C)C)ss1 | 27 | 98% (active) | 98.5% (active) | 13 | 67% | 99.5% (active) | 38 | 98% (active) | 97.9% (active) | 1 | 99% (active) | 86.1% (active) | 27 | 97% (active) | 98.8% (active) | 22 | 98% (active) | 98.7% (active)
3 | CN(C)c1ccc(/C=C(\NC(=O)c2ccccc2)c2nc3ccccc3s2)cc1 | 35 | 96% (active) | 97.1% (active) | 20 | 97% (active) | 97.2% (active) | 61 | 97% (active) | 98% (active) | 17 | 95% (active) | 97.3% (active) | 37 | 97% (active) | 95% (active) | 27 | 96% (active) | 97% (active)
4 | N#CC(C(=O)C(=O)NC1C2CC3CC(C2)CC1C3)c1c(Cl)cccc1Cl (configuration not stated) | 1 | 7% | 31.7% | -4 | -32% | 19.8% | -1 | 3% | 21.2% | 3 | 5% | 28.6% | -1 | 5% | 0.45% | -1 | 5% | 30.6%
5 | O=c1[nH]c2ccc([N+](=O)[O-])cc2c2ccc(Cl)cc12 | 3 | 9% | 77.2% (active) | -5 | 25% | 51.8% | -11 | 16% | 61.8% | 1 | 3% | -0.3% | 0 | 2% | 7.4% | 11 | 40% | 71.7% (active)
6 | CNC(=O)CCC(NC(=O)OC(C)(C)C)C(=O)NC(Cc1ccc([N+](=O)[O-])cc1)C(=O)NCC(=O)NC (configuration not stated) (Boc-Glu(NHMe)-[Phe(4-NO2)]-Gly-NHMe; configuration not given here) | 9 | -1% | -5.5% | -3 | 2% | -1.65% | -7 | 3% | 8.8% | -4 | 4% | 37.6% | -15 | -1% | -1.9% | -9 | 6% | -8.8%
7 | CCC(C)OC(=S)S (configuration not stated) | 4 | 36% | 42.9% | 8 | 44% | 33.8% | -7 | 26% | 74.2% (active) | 1 | -4% | -20.8% | 3 | 59% | 90.7% (active) | 15 | 57% | 85% (active)
8 | CC(NC(=O)OCc1ccccc1)C(=O)NC(C(=O)O)C(C)C (configuration not stated) | 29 | 66% | 63.1% | 22 | 46% | 38% | 27 | 65% | 60.6% | 37 | 48% | 59.6% | 37 | 84% (active) | 34.9% | 14 | 86% (active) | 74% (active)
9 | O=C(Nc1ccc(O)cc1O)c1ccccc1 | 2 | 53% | 85% (active) | -15 | 61% | 76.7% (active) | 6 | 82% (active) | 90.4% (active) | 7 | 50% | 72.3% (active) | 11 | 46% | 89.2% (active) | 3 | 76% (active) | 85.1% (active)
